Test results as given in PubChem BioAssay (Tox21).
Records with an inconclusive call do not appear. Activity calls are given as the source filed them. Unless noted, calls follow the shape of the dose curve; as a rule, active = well fitted curve in the direction sought with a large enough effect in the repeat runs; inconclusive = weak or mixed curves; inactive = no such curve, though single readings can be large; an effect the other way counts as inactive or inconclusive.

Legend:
[1] = qHTS assay to identify small molecule antagonists of the glucocorticoid receptor (GR) signaling pathway - cell viability counter screen (AID 720693); also: nearly all actives have a fitted effect of over 55% in size
[2] = qHTS assay for identifying genotoxic compounds that show differential cytotoxicity against isogenic chicken DT40 cell lines with known DNA damage response pathways - wild type cell line (AID 743012); also: nearly all actives have a fitted effect of over 60% in size; also: potency is read from the fitted curve at half-maximal effect
Summary of the method: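 Wild type DT40, 300 cells/well, ~0.5 h settle at 37 C/5% CO2; compounds in DMSO added by pintool; 40 h at 37 C/5% CO2; CellTiter-Glo, 30 min RT; luminescence.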

[3] = qHTS assay to identify small molecule antagonists of the androgen receptor (AR) signaling pathway - cell viability counter screen (AID 743033; also: nearly all actives have a fitted effect of over 45% in size)
[4] = qHTS assay to identify small molecule antagonists of the androgen receptor (AR) signaling pathway using the MDA cell line - cell viability counter screen (AID 743041; also: nearly all actives have a fitted effect of over 45% in size)
Summary of the method: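 R1881-driven MDA-kb2 AR-luc cells, 3,000/well, were dosed with library compounds for 16 h; cell health came from CellTiter-Fluor fluorescence in the reporter wells.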

[5] = qHTS assay to identify small molecule antagonists of the thyroid receptor (TR) signaling pathway (AID 743065); also: nearly all actives have a fitted effect of over 55% in size; also: potency is read from the fitted curve at half-maximal effect
Summary of the method: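 Antagonism measured as loss of luciferase signal in GH3 cells stably carrying a TRE-luciferase reporter, co-treated with compound and T3 (1 nM final) for 23.5 h at 37 C. Viability was read in the same well by CellTiter-Fluor.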

[6] = qHTS assay to identify small molecule antagonists of the estrogen receptor alpha (ER-alpha) signaling pathway - cell viability counter screen (AID 743074; calls by dose curve;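 also: HEK293 cells carrying ER-alpha-UAS-bla reporter stimulated with 17beta-estradiol; nearly all actives have a fitted effect of over 45% in size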)
[7] = qHTS assay to identify small molecule antagonists of the estrogen receptor alpha (ER-alpha) signaling pathway using the BG1 cell line - cell viability counter screen (AID 743081);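 also: compound given together with 17beta-estradiol as the ER stimulus; series mostly up to about 70 µM; nearly all actives have a fitted effect of over 45% in size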
Aromatase (Homo sapiens) = Aromatase (Homo sapiens) (UniProt P11511); assay: qHTS assay to identify aromatase inhibitors (AID 743083); also: series mostly up to about 70 µM; nearly all actives have a fitted effect of over 55% in size
[8] = qHTS assay for identifying genotoxic compounds that show differential cytotoxicity against isogenic chicken DT40 cell lines with known DNA damage response pathways - Rev3 mutant cell line (AID 743014); also: nearly all actives have a fitted effect of over 55% in size; also: potency is read from the fitted curve at half-maximal effect
[9] = qHTS assay to identify small molecule antagonists of the thyroid receptor (TR) signaling pathway - cell viability counter screen (AID 743064); also: nearly all actives have a fitted effect of over 50% in size; also: potency is read from the fitted curve at half-maximal effect
Summary of the method: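 Compounds were tested on GH3.TRE-Luc cells in the presence of T3 at 1 nM final. Following 23.5 h at 37 °C, cell viability was quantified by CellTiter-Fluor.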

[10] = test system: thyroid hormone receptor (rat, GH3 cells); assay: qHTS assay to identify small molecule agonists of the thyroid receptor (TR) signaling pathway (AID 743066; calls by dose curve)
[11] = molecular target: Estrogen receptor (Homo sapiens) (UniProt P03372); assay: qHTS assay to identify small molecule antagonists of the estrogen receptor alpha (ER-alpha) signaling pathway (AID 743069; active = well fitted curve in the direction sought with a large enough effect in the signal ratio in the repeat runs, not every such curve was filed as active; the % refers to the signal ratio; also: potency is read from the fitted curve at half-maximal effect)
Summary of the method: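 Compound effects are measured against 17beta-estradiol stimulation in HEK293 cells with a UAS-controlled beta-lactamase reporter for ER-alpha. Exposure lasts 18 hr at 37C; LiveBLAzer B/G FRET substrate follows for 2 hr at room temperature.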

[12] = molecular target: Estrogen receptor (Homo sapiens) (UniProt P03372); assay: qHTS assay to identify small molecule agonists of the estrogen receptor alpha (ER-alpha) signaling pathway (AID 743075; calls by dose curve)
[13] = molecular target: Estrogen receptor (Homo sapiens) (UniProt P03372); assay: qHTS assay to identify small molecule agonists of the estrogen receptor alpha (ER-alpha) signaling pathway using the BG1 cell line (AID 743079); also: nearly all actives have a fitted effect of over 20% in size
[14] = qHTS assay to identify small molecule antagonists of the estrogen receptor alpha (ER-alpha) signaling pathway using the BG1 cell line (AID 743080; calls by dose curve;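 also: BG1 cells stimulated with 17beta-estradiol alongside compound; series mostly up to about 70 µM; nearly all actives have a fitted effect of over 25% in size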)
Summary of the method: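 Luciferase inhibition measured with ONE-Glo after 30 min at RT in BG1Luc4E2 cells given test compounds and 17beta-estradiol for 21.5 h at 37 C; CellTiter-Fluor viability read in the same wells beforehand.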

[15] = qHTS assay for identifying genotoxic compounds that show differential cytotoxicity against isogenic chicken DT40 cell lines with known DNA damage response pathways - Rad54/Ku70 mutant cell line (AID 743015); also: nearly all actives have a fitted effect of over 60% in size; also: potency is read from the fitted curve at half-maximal effect
[16] = molecular target: Androgen receptor (Homo sapiens) (UniProt P10275); assay: qHTS assay to identify small molecule antagonists of the androgen receptor (AR) signaling pathway (AID 743035; active = well fitted inhibition curve with a large enough effect in the signal ratio in the repeat runs, not every such curve was filed as active; the % refers to the signal ratio; also: potency is read from the fitted curve at half-maximal effect)
Summary of the method: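 Fluorescence from a beta-lactamase FRET substrate (LiveBLAzer B/G, 2 h, room temperature) measured inhibition of R1881-stimulated signaling in GeneBLAzer AR-UAS-bla HEK293 cells exposed to compound for 16 h at 37C.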

[17] = molecular target: Androgen receptor (Homo sapiens) (UniProt P10275); assay: qHTS assay to identify small molecule agonists of the androgen receptor (AR) signaling pathway (AID 743036; active = well fitted activation curve with a large enough effect in the signal ratio in the repeat runs, with a control signal flat, not every such curve was filed as active; the % refers to the signal ratio)
Summary of the method: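 Beta-lactamase under UAS control, stably integrated in HEK293 GripTite cells, reports receptor activation. After 16 h compound treatment, cells received FRET substrate for 2 h at room temperature before fluorescence reading.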

[18] = molecular target: Androgen receptor (Homo sapiens) (UniProt P10275); assay: qHTS assay to identify small molecule agonists of the androgen receptor (AR) signaling pathway using the MDA cell line (AID 743040; also: nearly all actives have a fitted effect of over 20% in size)
Summary of the method: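 After a 5 h incubation at 37C and 0% CO2, MDA-kb2 reporter cells were dosed with compounds in DMSO and kept 16 h under the same conditions. Luciferase activity was then read as luminescence with ONE-Glo.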

[19] = molecular target: Androgen receptor (Homo sapiens) (UniProt P10275); assay: qHTS assay to identify small molecule antagonists of the androgen receptor (AR) signaling pathway using the MDA cell line (AID 743042; also: nearly all actives have a fitted effect of over 55% in size)
Summary of the method: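 Antagonist mode: compounds plus R1881 agonist added to MDA-kb2 AR-luc cells, incubated 16 h at 37C. Luciferase reporter luminescence quantified, with multiplexed CellTiter-Fluor readout for cell viability.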

Measured: Potency

Chain of Androgen receptor (Homo sapiens) (P10275 whole entry, looked up): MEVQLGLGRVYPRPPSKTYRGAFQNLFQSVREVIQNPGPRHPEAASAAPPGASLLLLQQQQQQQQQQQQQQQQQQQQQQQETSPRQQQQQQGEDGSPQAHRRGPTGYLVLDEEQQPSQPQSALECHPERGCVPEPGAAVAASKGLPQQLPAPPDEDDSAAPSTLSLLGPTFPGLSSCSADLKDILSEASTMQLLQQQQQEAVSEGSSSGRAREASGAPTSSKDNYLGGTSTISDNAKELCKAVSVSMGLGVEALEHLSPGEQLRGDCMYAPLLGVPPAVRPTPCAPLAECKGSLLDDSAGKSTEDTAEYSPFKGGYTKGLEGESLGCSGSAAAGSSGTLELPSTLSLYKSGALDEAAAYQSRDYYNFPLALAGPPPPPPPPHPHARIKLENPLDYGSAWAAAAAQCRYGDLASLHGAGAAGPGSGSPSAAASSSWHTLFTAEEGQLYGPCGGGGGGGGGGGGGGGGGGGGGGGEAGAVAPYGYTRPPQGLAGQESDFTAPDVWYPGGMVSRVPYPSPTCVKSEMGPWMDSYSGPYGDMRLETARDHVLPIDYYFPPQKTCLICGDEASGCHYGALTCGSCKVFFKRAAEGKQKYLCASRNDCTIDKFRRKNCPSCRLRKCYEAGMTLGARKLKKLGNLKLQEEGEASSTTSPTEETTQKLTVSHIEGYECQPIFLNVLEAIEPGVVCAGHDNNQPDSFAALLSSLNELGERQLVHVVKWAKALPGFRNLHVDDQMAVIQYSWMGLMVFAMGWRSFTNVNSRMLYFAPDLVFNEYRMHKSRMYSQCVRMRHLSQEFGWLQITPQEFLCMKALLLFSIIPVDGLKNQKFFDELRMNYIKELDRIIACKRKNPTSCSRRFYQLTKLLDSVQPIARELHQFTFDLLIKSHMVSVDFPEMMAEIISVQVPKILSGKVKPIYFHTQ
Chain of Aromatase (Homo sapiens) (P11511 whole entry, looked up): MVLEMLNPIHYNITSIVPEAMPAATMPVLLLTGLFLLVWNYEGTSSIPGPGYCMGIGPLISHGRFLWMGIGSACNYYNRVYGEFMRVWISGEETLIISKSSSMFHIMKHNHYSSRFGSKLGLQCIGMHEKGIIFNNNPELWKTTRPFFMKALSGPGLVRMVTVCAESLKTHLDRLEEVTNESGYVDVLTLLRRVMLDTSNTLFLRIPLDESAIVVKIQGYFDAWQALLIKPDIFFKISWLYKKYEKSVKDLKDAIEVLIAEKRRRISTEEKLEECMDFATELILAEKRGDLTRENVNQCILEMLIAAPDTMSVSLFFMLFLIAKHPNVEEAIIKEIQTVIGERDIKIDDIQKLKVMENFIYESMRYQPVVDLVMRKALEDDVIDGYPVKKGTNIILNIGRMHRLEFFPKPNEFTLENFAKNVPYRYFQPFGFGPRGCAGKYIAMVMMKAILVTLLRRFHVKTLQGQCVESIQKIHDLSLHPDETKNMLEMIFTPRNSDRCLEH
Chain of Estrogen receptor (Homo sapiens) (P03372 whole entry, looked up): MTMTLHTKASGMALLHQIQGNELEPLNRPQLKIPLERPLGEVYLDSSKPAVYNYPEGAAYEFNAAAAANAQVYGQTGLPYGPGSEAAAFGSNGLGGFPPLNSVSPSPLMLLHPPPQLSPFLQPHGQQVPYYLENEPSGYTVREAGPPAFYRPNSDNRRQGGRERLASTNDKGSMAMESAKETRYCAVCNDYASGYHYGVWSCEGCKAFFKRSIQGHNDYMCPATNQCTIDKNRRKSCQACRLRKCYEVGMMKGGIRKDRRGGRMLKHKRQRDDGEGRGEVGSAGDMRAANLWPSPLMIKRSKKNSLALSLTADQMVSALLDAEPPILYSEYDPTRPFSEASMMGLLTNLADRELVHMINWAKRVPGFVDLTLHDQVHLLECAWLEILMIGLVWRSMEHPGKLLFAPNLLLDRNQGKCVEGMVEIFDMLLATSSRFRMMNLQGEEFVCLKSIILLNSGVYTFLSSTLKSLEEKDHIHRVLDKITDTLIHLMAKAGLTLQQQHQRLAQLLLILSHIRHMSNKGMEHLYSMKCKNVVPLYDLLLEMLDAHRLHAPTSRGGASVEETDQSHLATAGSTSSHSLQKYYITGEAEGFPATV

CCCCC/C=C/CC(=O)OC
inactive: [1] | [2] | [3] | [4] | [5] | [6] | [7] | Aromatase (Homo sapiens)

CCc1nccnc1C
not listed: [5] | [15] | [16] | [17] | [18] | [19]
inactive: all other assays above

O=c1cc(O)c(Cl)c[nH]1
inactive: [1] | [2] | [15] | [3] | [9] | [6] | [7] | Aromatase (Homo sapiens)

CC(C)(C)NCCO
not listed: [8] | [16] | [17] | [18] | [19]
inactive: all other assays above

O=S1(=O)CCCC1
not listed: [8] | [16] | [17] | [18] | [19]
inactive: all other assays above

COc1ccc(NS(=O)(=O)c2ccc(N)cc2)nn1
not listed: [8] | [15] | [16] | [17] | [18] | [19]
inactive: all other assays above

O=C(CN1CCN(Cc2ccc3c(c2)OCO3)CC1)N1c2ccccc2Sc2ccccc21
active: [2] 13.3 µM | [15] 26.6 µM | [16] 26.8 µM | [9] 29.8 µM | [5] 26.6 µM
inactive: [1] | [17] | [18] | [4] | [19] | [6] | [7] | Aromatase (Homo sapiens)

C=CCOc1cc(Cl)ccc1C(=O)NCCN(CC)CC
inactive: [1] | [3] | [10] | [6] | [7] | Aromatase (Homo sapiens)
active: [2] 15 µM | [8] 29.8 µM | [5] 13.3 µM

C[Si]1(C)N[Si](C)(C)N[Si](C)(C)N1
not listed: [4] | [8] | [16] | [17] | [18] | [19]
inactive: all other assays above

C=C[C@@H](C)CCC=C(C)C
inactive: [1] | [2] | [8] | [3] | [4] | [9] | [5] | [10] | [6] | [7] | Aromatase (Homo sapiens)

NS(=O)(=O)c1ccccc1OC(F)(F)F
inactive: [1] | [2] | [8] | [3] | [4] | [9] | [6] | [7] | Aromatase (Homo sapiens)

CCN(CCO)c1cccc(C)c1
inactive: [1] | [2] | [3] | [4] | [9] | [6] | [12] | [13] | [14] | [7] | Aromatase (Homo sapiens)

CCCC(C)CC (stereo not drawn)
inactive: [1] | [2] | [8] | [3] | [4] | [9] | [5] | [10] | [6] | [7] | Aromatase (Homo sapiens)

CC(C)COC(=O)CCCCC(=O)OCC(C)C
inactive: [1] | [2] | [15] | [3] | [9] | [5] | [10] | [6] | [7] | Aromatase (Homo sapiens)

CCC(=O)OCCC(C)CCC=C(C)C (stereo not drawn)
inactive: [1] | [2] | [3] | [9] | [5] | [10] | [6] | [7] | Aromatase (Homo sapiens)

COc1cc([N+](=O)[O-])ccc1N
active: [11] 6.92 µM [inhibitor]
not listed: [4] | [7] | [8] | [9] | [16]
inactive: all other assays above

NS(=O)(=O)c1cc2c(cc1Cl)NC(C(Cl)Cl)NS2(=O)=O (stereo not drawn)
inactive: [1] | [2] | [15] | [4] | [9] | [5] | [10] | [6] | [7] | Aromatase (Homo sapiens)

CC(C)(CO)[C@@H](O)C(=O)NCCCO
not listed: [5] | [9] | [10] | [15] | [16] | [17] | [18] | [19]
inactive: all other assays above

O=C(Nc1cccc(C2=NCCN2)c1)Nc1cccc(C2=NCCN2)c1
inactive: [1] | [3] | [4] | [9] | [11] | [6] | [12] | [14] | [7] | Aromatase (Homo sapiens)
active: [2] 11.9 µM

CCC(CO)CO
not listed: [5] | [8] | [15] | [16] | [17] | [18] | [19]
inactive: all other assays above

O=C1OC(=O)c2cc(Oc3ccc4c(c3)C(=O)OC4=O)ccc21
not listed: [2] | [4] | [9] | [15]
inactive: all other assays above
